Reference: PubChem BioAssay (NCATS)
Results filed as inconclusive are left out. Activity calls are given as the source filed them. Calls come from the whole dose curve; as a rule, active = well fitted inhibition curve with a large enough effect; inconclusive = small, poorly fitted or top-dose-only effect; inactive = flat fitted curve, though single readings scatter.

These compounds were tested on CRL-7250 (assay: qHTS assay to identify novel small-molecules to repurpose for Merkel cell carcinoma treatment (AID 1296009; note: nearly all actives have a fitted effect of over 60% in size)). Conditions: MCC and control cell lines, CellTiter-Glo viability, 72 h; series mostly up to 92 µM; activity change, negative = cytotoxicity: at the top concentration.
In short: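 CellTiter-Glo luminescence after 72 hr compound exposure at 37 degree celsius gave cell viability. Libraries NPC and MIPE were run as 8- and 11-point dose responses; RLUs normalized to DMSO (negative) and no-cell (cytotoxicity) controls.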

Q: For `COC(=O)C1=COC(OC2OC(CO)C(O)C(O)C2O)C2C(C)CC(=O)C12O` (stereo not given), which “outcome” value is on record?
A: Its value is “inactive [at 17.4 µM]”.

Q: Which “outcome” value does the source give for `CC(O)(CC(=O)O)CC(=O)OCc1ccc(O[C@@H]2O[C@H](CO)[C@@H](O)[C@H](O)[C@H]2O)cc1` (stereo not given in full) here?
A: The value was “inactive [at 17.4 µM]”.

Q: How did the “outcome” value turn out when `CCC/C=C1\OC(=O)C2=C1CCC(O)C2O` (stereo not given) was run?
A: Its value is “inactive”.

Q: For `C/C=C/C=C/C(O)=C1/C(=O)[C@]2(C)C(=O)[C@@](C)(O)[C@H]1[C@H]([C@@]1(C)OC(=O)C(C)=C1O)[C@H]2C(=O)CC/C=C/C`, which “outcome” value is on record?
A: Its value is “inactive [at 17.4 µM]”.

Q: With `COC(=O)c1cc(Br)cnc1N1CCC(NC2CCCCC2)C(O)C1` (stereo not given) as the compound, how does the “outcome” value read?
A: Its value is “inactive”.

Q: For `CO[C@@]12CC3[C@@H]([C@@H](O)[C@@H](OC(C)=O)C4[C@](C)(COC(C)=O)CCC[C@]34C)[C@@H](C)C1=CC(=O)O2` (stereo not given in full), which “outcome” value is on record?
A: The value was “inactive [at 17.4 µM]”.

Q: With `O=S(=O)(O)c1ccc(Nc2ncnc3c2ncn3[C@@H]2O[C@H](CO)[C@@H](O)[C@H]2O)cc1` as the compound, how does the “outcome” value read?
A: Its value is “inactive”.

Q: Which “outcome” value does the source give for `CC(=O)OC1C(OC(=O)c2ccccc2)C2C(C)(C)CCC(OC(C)=O)C2(C)C23CCC(C)(C2)C(=O)CC13` (stereo not given) here?
A: The value was “inactive [at 17.4 µM]”.

Q: Which “outcome” value does the source give for `CC1=CC(=O)C(=C(C)C)CC2C(C)(O)CCC12O` (stereo not given) here?
A: Its value is “inactive”.

Q: `COCCOc1cnc2ccn([C@H](C)c3nnc4c(F)cc(-c5cnn(C)c5)cn34)c(=O)c2c1` was tested. Which “outcome” value did it give?
A: Its value is “inactive”.

Q: With `C=Cc1cc2oc(-c3ccc(O)c(F)c3)nc2cc1O` as the compound, how does the “outcome” value read?
A: Its value is “inactive”.

Q: `C/C(=C\CCC1(C)C2CC3C(C2)C31C)C(=O)O` (stereo not given) was tested. Which “outcome” value did it give?
A: Its value is “inactive”.

Q: Which outcome does the source give for `C[C@@H]1O[C@@H](O[C@@H]2[C@@H](O)[C@H](O[C@H]3[C@H](O[C@H]4CC[C@@]5(C)C(CC[C@]6(C)C5CC=C5[C@@H]7CC(C)(C)CC[C@]7(C(=O)O[C@@H]7O[C@H](CO)[C@@H](O)[C@H](O)[C@H]7O[C@@H]7O[C@@H](C)[C@H](O[C@@H]8O[C@@H](C)[C@H](O)[C@@H](O)[C@H]8O)[C@@H](O)[C@H]7O)CC[C@]56C)[C@@]4(C)CO)O[C@H](C(=O)O)[C@@H](O)[C@@H]3O)O[C@H](CO)[C@H]2O)[C@H](O)[C@H](O)[C@H]1O` (stereo not given in full) here?
A: Its outcome is “inactive [at 9.27 µM]”.

Q: Which “outcome” value does the source give for `CCc1cc2c(cc1CC)CC(NCC(O)c1ccc(O)c3[nH]c(=O)ccc13)C2` (stereo not given) here?
A: Its value is “inactive”.

Q: How did the “outcome” value turn out when `NC1(c2ccc(NC(=O)c3ccnc(-c4cc(C(=O)O)ccn4)c3)cc2)CC1` was run?
A: Its value is “inactive”.

Q: How did the “outcome” value turn out when `O=C(NCCCN1CCC2(CC1)OCc1ccccc12)[C@H]1CCCN1Cc1ccccc1` was run?
A: The value was “inactive”.

Q: For `CC(C)[C@](O)(c1ccc2cc(OC(F)F)c(OC(F)F)cc2c1)c1cn[nH]n1`, which “outcome” value is on record?
A: Its value is “inactive”.

Q: With `O=C1C(Cl)=C(N2CCOCC2)C(=O)N1c1ccc(Cl)c(Cl)c1` as the compound, how does the “outcome” value read?
A: Its value is “inactive [at 17.4 µM]”.

Q: `CC(C)OC(=O)N1CCC(Oc2ncnc3c2cnn3-c2ccc(S(C)(=O)=O)cc2F)CC1` was tested. Which “outcome” value did it give?
A: Its value is “inactive”.

Q: For `COC1OC(O)C2(CCC3(O2)C(C)CC2OC(=O)C4(C)CCCC3(C)C24)C1O` (stereo not given), which “outcome” value is on record?
A: The value was “inactive”.

Q: How did the “outcome” value turn out when `CC1(C)CC[C@]2(C(=O)O[C@@H]3O[C@H](CO)[C@@H](O)[C@H](O)[C@H]3O)CC[C@]3(C)C(=CCC4[C@@]5(C)C[C@@H](O)[C@H](O)C(C)(C)C5[C@H](O)C[C@]43C)[C@@H]2[C@@H]1O` (stereo not given in full) was run?
A: The value was “inactive [at 17.4 µM]”.

Q: For `COc1ccc(O[C@@H]2O[C@H](CO)[C@@H](O)[C@H](O)[C@H]2O)cc1OC`, which “outcome” value is on record?
A: Its value is “inactive”.

Q: With `CCOC(=O)[C@H](CCc1ccccc1)N[C@@H](C)C(=O)N1C2CCCCC2C[C@H]1C(=O)O` (stereo not given in full) as the compound, how does the “outcome” value read?
A: Its value is “inactive”.

Q: With `COC(=O)C1=C[C@@H](O)[C@@H](O)[C@H](O[C@@H]2O[C@H](COC(=O)/C=C/c3ccccc3)[C@@H](O)[C@H](O)[C@H]2O)C1` as the compound, how does the “outcome” value read?
A: Its value is “inactive [at 17.4 µM]”.

Q: How did the “outcome” value turn out when `COC(=O)c1cc(CN2CCN(C(=N)N)CC2)cc(C(=O)N2CCN(C(=O)c3ccc(C(=N)N)cc3)CC2)c1` was run?
A: The value was “inactive”.

Q: `COC1=Cc2c(nc3n(c2=O)C(C)C(=O)NC3(O)C(C)C)OC=C1` (stereo not given) was tested. Which “outcome” value did it give?
A: Its value is “inactive”.

Q: For `C1=Cc2ccccc2C(=C2CCN(CCCCc3nn[nH]n3)CC2)c2ccccc21`, which “outcome” value is on record?
A: The value was “inactive”.

Q: Which “outcome” value does the source give for `CNC(C)C(=O)NC(C(=O)N1CCCC1C(=O)Nc1cccc2ncccc12)C(C)C` (stereo not given) here?
A: The value was “inactive”.

Q: Which “outcome” value does the source give for `COC(=O)[C@@H](O)[C@H]1[C@@]2(C)CC3(O)[C@@H](C(=O)[C@H]2O)[C@]24O[C@]25CC(=O)O[C@@H](c2ccoc2)[C@]5(C)CCC4[C@]13C` (stereo not given in full) here?
A: The value was “inactive [at 17.4 µM]”.

Q: How did the “outcome” value turn out when `COC(=O)C[C@H]1C(C)(C)[C@H](OC(=O)C(C)C)[C@@]2(O)C(=O)[C@]1(C)C1CC[C@]3(C)C(CC(=O)O[C@H]3c3ccoc3)[C@]13O[C@@H]32` (stereo not given in full) was run?
A: Its value is “inactive [at 17.4 µM]”.

Q: How did the “outcome” value turn out when `CC1C(O)C(O)C2C(C(=O)OCCc3ccc(O)cc3)=COC(O[C@@H]3O[C@H](CO)[C@@H](O)[C@H](O)[C@H]3O)C12` (stereo not given in full) was run?
A: Its value is “inactive [at 17.4 µM]”.

Q: `OC[C@@]1(O)CO[C@@H](OC[C@H]2O[C@@H](Oc3ccccc3)[C@H](O)[C@@H](O)[C@@H]2O)[C@@H]1O` was tested. Which “outcome” value did it give?
A: Its value is “inactive”.

Q: How did the “outcome” value turn out when `COc1cc(C2CC(=O)Nc3c2cc(Br)c2ccccc32)cc(OC)c1OC` (stereo not given) was run?
A: The value was “inactive”.

Q: With `CCCCCCc1cccc(NC(=O)[C@H](N)CCP(=O)(O)O)c1` as the compound, how does the outcome read?
A: The outcome was “inactive [at 9.27 µM]”.

Q: With `C[C@@H]1O[C@@H](O[C@H]2[C@H](O)[C@@H](C(=O)O)O[C@@H](O[C@H]3CC[C@@]4(C)C(CC[C@]5(C)C4CC=C4C6CC(C)(C)CC[C@]6(C(=O)O)CC[C@]45C)C3(C)C)[C@@H]2O[C@@H]2O[C@H](CO)[C@@H](O)[C@H](O)[C@H]2O)[C@H](O)[C@H](O)[C@H]1O` (stereo not given in full) as the compound, how does the outcome read?
A: The outcome was “inactive [at 9.27 µM]”.

Q: For `Cc1ccc(-c2c(-c3nn(C)c4ncnc(N5CCC(N6CCCCC6)C5)c34)cnn2C)cc1` (stereo not given), which “outcome” value is on record?
A: The value was “inactive”.

Q: For `CN(C)c1ccc(C2O[C@@H](c3ccccc3)C[C@H](c3ccccc3)O2)cc1` (stereo not given in full), which “outcome” value is on record?
A: The value was “inactive”.

Q: How did the “outcome” value turn out when `CC(C)=CCCC1(C)Oc2cc3c(c4c2C2C(O4)C(C)(O)CCC21)CN(C(CCC(=O)O)C(=O)O)C3=O` (stereo not given) was run?
A: The value was “inactive [at 17.4 µM]”.

Q: With `C=C1C(O)CCC2(C)CC3(OC)OC(=O)C(C)=C3CC12` (stereo not given) as the compound, how does the “outcome” value read?
A: The value was “inactive”.

Q: For `CCC1OC(=O)C(C)CC(C)C(=O)/C(C)=C/C(C)C(=O)/C=C/C1(C)O` (stereo not given), which “outcome” value is on record?
A: The value was “inactive”.
